Measurements from PubChem BioAssay (NCATS).
A number with no mark means an inactive call. Records with an inconclusive call do not appear. Activity calls are given as the source filed them. Calls follow the shape of the dose curve; as a rule, active = well fitted curve in the direction sought with a large enough effect; inconclusive = small, poorly fitted or top-dose-only effect, or another doubt; inactive = no such curve, though single readings can be large; an effect the other way counts as inactive or inconclusive.

What follows are molecules tested against Cytochrome P450 2C9 (Homo sapiens) (UniProt P11712) (assay: qHTS Assay for Inhibitors and Substrates of Cytochrome P450 2C9 (AID 883; also: nearly all actives have a fitted effect of over 60% in size; also: potency is read from the fitted curve at half-maximal effect; as to activity change, negative = inhibition: % is scaled to controls: 0 for no effect and ±100 for the full control effect)). Conditions: recombinant CYP2C9, luciferin-H luminescence, 60 min; series mostly up to 57.1 µM; activity change, negative = inhibition: at the top concentration.
Summary of the method: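 Signal: luciferase luminescence reporting luciferin produced by CYP2C9. Conditions: 10nM enzyme, Luciferin-H 100uM at KM, 25mM KPO4, 37C, 60 min NADPH-driven reaction. Reference: 57uM sulphaphenazole as 100% inhibition.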

Sequence of Cytochrome P450 2C9 (Homo sapiens) (P11712 whole entry, looked up): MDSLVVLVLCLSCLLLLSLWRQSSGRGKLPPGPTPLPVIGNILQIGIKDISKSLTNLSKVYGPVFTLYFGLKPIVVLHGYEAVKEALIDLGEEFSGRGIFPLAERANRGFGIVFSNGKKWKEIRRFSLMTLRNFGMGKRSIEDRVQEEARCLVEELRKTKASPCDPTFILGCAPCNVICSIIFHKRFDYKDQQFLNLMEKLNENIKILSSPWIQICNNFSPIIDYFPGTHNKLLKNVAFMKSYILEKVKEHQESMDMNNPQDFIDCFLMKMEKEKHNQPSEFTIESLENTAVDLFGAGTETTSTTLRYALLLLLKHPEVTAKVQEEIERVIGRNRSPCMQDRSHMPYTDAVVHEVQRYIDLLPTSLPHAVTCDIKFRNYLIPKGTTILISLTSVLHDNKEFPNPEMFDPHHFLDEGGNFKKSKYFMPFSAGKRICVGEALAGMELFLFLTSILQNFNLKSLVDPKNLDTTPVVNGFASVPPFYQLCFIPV

Structure (SMILES)	activity change, negative = inhibition	Potency
C[C@@]12CC[C@@H]3c4ccc(O)cc4CC[C@H]3[C@H]1CC[C@H]2O	48.6% [at 25.6 µM]	
COC(=O)C1C(c2ccccc2)C2C(=O)c3c(OC)cc(OC)cc3O[C@@]12c1ccc(OC)cc1 (some centres not stated)	-4.65% [at 11.4 µM]	
CN(C)CCC(=O)[C@@]1(O)CC[C@H]2[C@H]3CC=C4C[C@@H](O)CC[C@]4(C)[C@H]3CC[C@]21C		2.51 µM (active)
COCOc1ccc(Br)cc1C(=O)/C=C\c1ccc2c(c1)OCO2		2 µM (active)
CC(=O)c1c(O)c(C)c(O)c2c1OC1=CC(=O)[C@H](C(C)=O)C(=O)[C@]12C		0.0126 µM (active)
C[C@H](Br)C(=O)c1ccc2cc(Br)c3ccccc3c2c1	58.8% [at 11.4 µM]	
CC(C)C[C@H](NC(=O)N1CCCCCC1)C(=O)N[C@H](Cc1cn(C)c2ccccc12)C(=O)N[C@H](Cc1ccccn1)C(=O)O		6.31 µM (active)
O=[N+]([O-])c1ccc(S(=O)(=O)Cc2ccccc2)c([N+](=O)[O-])c1		3.16 µM (active)

The molecules below were run against Cytochrome P450 3A4 (Homo sapiens) (UniProt P08684) (assay: qHTS Assay for Inhibitors and Substrates of Cytochrome P450 3A4 (AID 884; also: potency is read from the fitted curve at half-maximal effect; nearly all actives have a fitted effect of over 50% in size)). Conditions: recombinant CYP3A4, Luciferin-PPXE luminescence; series mostly up to 57.1 µM; activity change, negative = inhibition: at the top concentration.
Summary of the method: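 Luminescent readout of luciferin produced by CYP3A4 (20 nM) dealkylation of Luciferin-PPXE, 25 uM (its KM). NADPH-driven reaction ran 60 min at RT after 10 min compound preincubation; data scaled to 57 uM ketoconazole as 100% inhibition.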

Sequence of Cytochrome P450 3A4 (Homo sapiens) (P08684 whole entry, looked up): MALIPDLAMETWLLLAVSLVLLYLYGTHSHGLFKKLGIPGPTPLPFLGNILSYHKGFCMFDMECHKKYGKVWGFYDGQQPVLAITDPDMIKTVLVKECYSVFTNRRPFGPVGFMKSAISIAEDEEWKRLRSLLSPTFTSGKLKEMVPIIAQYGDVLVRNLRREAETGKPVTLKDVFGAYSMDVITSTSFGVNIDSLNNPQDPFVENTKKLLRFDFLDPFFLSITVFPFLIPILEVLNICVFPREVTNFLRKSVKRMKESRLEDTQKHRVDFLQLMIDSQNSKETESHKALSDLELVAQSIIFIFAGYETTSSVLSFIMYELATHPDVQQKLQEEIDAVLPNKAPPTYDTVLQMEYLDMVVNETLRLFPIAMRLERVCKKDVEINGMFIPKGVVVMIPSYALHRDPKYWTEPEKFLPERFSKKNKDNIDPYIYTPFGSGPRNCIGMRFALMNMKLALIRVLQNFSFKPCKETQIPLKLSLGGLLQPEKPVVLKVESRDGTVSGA

Structure (SMILES)	Potency
COC(=O)C1C(c2ccccc2)C2C(=O)c3c(OC)cc(OC)cc3O[C@@]12c1ccc(OC)cc1 (some centres not stated)	3.98 µM (active)
COCOc1ccc(Br)cc1C(=O)/C=C\c1ccc2c(c1)OCO2	3.16 µM (active)
O=[N+]([O-])c1ccc(S(=O)(=O)Cc2ccccc2)c([N+](=O)[O-])c1	0.316 µM (active)
C[C@@]12C=CC(=O)C=C1CC[C@@H]1C2=CC[C@]2(C)[C@@H]1CC[C@H]2C(=O)CN1CCN(c2cc(N3CCCC3)nc(N3CCCC3)n2)CC1	3.16 µM (active)

Each molecule was assayed against Cytochrome P450 3A4 (Homo sapiens) (UniProt P08684) (assay: qHTS Assay for Activators of Cytochrome P450 3A4 (AID 885; also: nearly all actives have a fitted effect of over 65% in size)). Conditions: recombinant CYP3A4, Luciferin-PPXE luminescence, 60 min; series mostly up to 57.1 µM; activity change, positive = activation: at the top concentration.
Summary of the method: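 CYP3A4 activity: Luciferin-PPXE O-dealkylation, 25uM substrate, 200mM KPO4, RT throughout. Read-out is luciferase luminescence; higher values reflect activation.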

Structure (SMILES)	activity change, positive = activation
COC(=O)C1C(c2ccccc2)C2C(=O)c3c(OC)cc(OC)cc3O[C@@]12c1ccc(OC)cc1 (some centres not stated)	-68.8% [at 11.4 µM]
Cc1c2ccccc2c(C)c2c1ccc1ccccc12	-48.2%
COCOc1ccc(Br)cc1C(=O)/C=C\c1ccc2c(c1)OCO2	-91.5% [at 11.4 µM]
O=[N+]([O-])c1ccc(S(=O)(=O)Cc2ccccc2)c([N+](=O)[O-])c1	-105% [at 11.4 µM]
C[C@@]12C=CC(=O)C=C1CC[C@@H]1C2=CC[C@]2(C)[C@@H]1CC[C@H]2C(=O)CN1CCN(c2cc(N3CCCC3)nc(N3CCCC3)n2)CC1	-71.9%
